# A selection: hits, their analogues and other compounds. The true share with any hit is near 3.4%.
# FBW7 activator: activators of human E3 ligase FBW7; normalized activity (activation), % at 26.1 µM; AID 1259310; 650,000 tested, 0.13% active; AlphaScreen FBW7–phospho-cyclin E peptide binding, activator screen; Q969H0; in the data active = normalized activity above about 1.9%;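 note: purified mutant Fbw7 with reduced substrate affinity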
# TEAD-YAP inh: TEAD-YAP interaction inhibition; HEK-TIYL cells, TEAD-Gal4/YAP UAS-luciferase luminescence; inhibition, % at 9.12 µM; 640,000 tested, 1.4% active; in the data active = inhibition above about 32%
# MITF inh: inhibitors of human MITF | inhibition, % at 2.6 µM | AlphaScreen MITF homodimerization, bead proximity signal | O75030 | 650,000 tested, 0.91% active | AID 1259374; in the data active = inhibition above about 50%
# GPR151 ag: human GPR151 activation; Q8TDV0; PathHunter beta-arrestin GPR151 cells, luminescence; activation, % at 11.2 µM; 650,000 tested, 1% active; in the data active = activation above about 4.9%
# Target sequence (Q8TDV0 whole entry, looked up): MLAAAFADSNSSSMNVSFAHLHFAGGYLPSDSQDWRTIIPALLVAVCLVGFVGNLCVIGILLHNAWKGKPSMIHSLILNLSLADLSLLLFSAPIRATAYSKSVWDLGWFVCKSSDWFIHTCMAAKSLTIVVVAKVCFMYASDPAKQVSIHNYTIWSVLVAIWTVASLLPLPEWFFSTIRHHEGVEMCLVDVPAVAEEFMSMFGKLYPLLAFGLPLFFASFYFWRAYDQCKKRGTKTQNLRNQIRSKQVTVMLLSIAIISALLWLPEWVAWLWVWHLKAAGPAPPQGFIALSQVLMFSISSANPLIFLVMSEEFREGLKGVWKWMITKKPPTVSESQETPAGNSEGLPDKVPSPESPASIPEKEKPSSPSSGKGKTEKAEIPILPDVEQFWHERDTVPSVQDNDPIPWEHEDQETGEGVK
# Numbers stand for hits; 0 = inactive.
SMILES,FBW7 activator,TEAD-YAP inh,MITF inh,GPR151 ag
CC(C)C(NC(=O)OC(C)(C)C)C(=O)N1CCCC1C(N)=O (configuration not stated),2.0,0,0,0
c1ccc(CNc2cc(-c3cccnc3)nc(-c3ccccn3)n2)cc1,0,0,0,0
N#C/C(=C\c1cccc(Cl)c1)C(=O)NCc1ccccc1,0,0,0,0
COc1ccccc1N1C(=O)/C(=C\c2cccn2C)C(=O)NC1=S,0,0,56,0
O=C1CSc2ccc(C(=O)N3CCN(c4cccc(C(F)(F)F)c4)CC3)cc2N1,0,52,0,0
NC(=O)c1ccccc1Nc1ccnc(Nc2ccc(N3CCOCC3)cc2F)c1,0,38,0,0
COC(=O)c1cc(S(=O)(=O)NCc2ccccc2Cl)c[nH]1,0,0,0,0
OC[C@@H]1CCCN1c1ccnc2c(-c3ccccc3Cl)cnn12,0,48,0,0
Cc1cc(C)c(NC(=O)C2CC2(c2ccccc2)c2ccccc2)c(C)c1 (configuration not stated),0,0,0,0
OCCC1CCCCN1c1ccnc2c(-c3ccc4c(c3)OCO4)cnn12 (configuration not stated),0,43,0,0
O=C(Nc1ccc2ncsc2c1)c1ccc2c(c1)OCCO2,0,85.6,0,0
COc1ccc2cc3c(N)nn(C(=O)c4ccc(F)cc4)c3nc2c1,0,35.7,0,0
Cc1ccc(-c2cnc3ccc(N[C@H](CO)C(C)C)nn23)cc1,0,0,0,0
O=C(Cc1c(C(=O)O)[nH]c2ccc(Cl)cc12)Nc1ccc(F)cc1,0,0,0,0
Brc1ccc2ncnc(NCCc3ccccc3)c2c1,0,64.4,0,0
CCN(CC)CCn1c2ccccc2c2nc3ccccc3nc21,0,76.0,0,0
CCOc1ccc(-c2nc3cc(N)ccc3o2)cc1,0,76,0,0
CCCCc1ccc(-c2nc(Nc3cc(Sc4ccc(F)cc4)cc([N+](=O)[O-])c3)c3ccccc3n2)cc1,0,57,0,0
CN=c1scc(-c2ccccc2F)n1/N=C/c1ccc2c(c1)OCO2,0,94,0,0
O=C(CC(SCc1ccco1)c1ccc([N+](=O)[O-])cc1)c1cccs1 (configuration not stated),0,0,0,0
Cc1cccc(C)c1N=C1S/C(=C\c2ccccc2C(F)(F)F)C(=O)N1c1ccccc1,0,0,0,0
COCCNc1ccnc2c(-c3ccccc3Cl)cnn12,0,58,0,0
COc1cccc(CNc2cccc(F)c2)c1OC,0,0,0,0
C=CCOc1ccc(C(=O)Nc2ccc(S(=O)(=O)N3CC(C)OC(C)C3)cc2)cc1 (configuration not stated),0,39.2,0,0
Fc1cc(-c2nc(Nc3ccc(-n4cnc(-c5ccccn5)n4)cc3)ncc2F)cc(N2CCOCC2)c1,0,58,0,0
SMILES,FBW7 activator,TEAD-YAP inh,MITF inh,GPR151 ag
CCOc1ccc(NC(=O)c2ccc(O)cc2)cc1,0,64,0,0
Cc1cc(Cl)ccc1N(CC(=O)Nc1cccc(Br)c1)S(=O)(=O)c1ccccc1,0,0,0,0
COc1ccc(Nc2nc(-c3ccc(OC)cc3)c(CCC(=O)NN)s2)cc1,0,0,0,0
O=C1N(C2Cc3ccccc3C2)C[C@@H]2C[C@@H](c3cccn3-c3nccs3)N3CCC[C@@]123,0,0,0,0
O=C(Nc1cc([N+](=O)[O-])ccc1F)c1cccc(F)c1,0,34.4,0,0
COc1ccc(CC(=O)Nc2cc(Nc3ccccc3NC(C)=O)c(C(F)(F)F)cn2)cc1,0,67,0,0
CCOc1ccc(NC(=O)C(=O)NCCCO)cc1,0,0,0,0
COc1ccc(N2C(=O)c3ccc(NC(C)=O)cc3C2=O)cc1,0,0,0,0
CCCOC(=O)c1ccc2c(c1)C(=O)N(c1cc(C)ccc1C)C2=O,0,0,0,0
CN(Cc1ccco1)C(=O)Cn1ncc2c1-c1ccccc1OC2,0,0,0,0
Cc1ccccc1OCC(=O)Nc1ccc(-c2cc3ccccc3oc2=O)c(C)c1,0,44.7,0,0
COc1ccc(C(=O)Nc2cnc(NC(=O)c3ccccc3)cc2C)cc1,0,45.0,0,0
CC(=O)Nc1cc(-c2nc3ccccc3s2)ccc1C,0,0,0,0

# Screening results: PubChem BioAssay, The Scripps Research Institute Molecular Screening Center
